Results from PubChem BioAssay (NCATS).
Records with an inconclusive call do not appear. Where a call stands in place of a potency, no number is given. Unmarked numbers belong to inactive results. Activity calls are given as the source filed them. Calls come from the whole dose curve; as a rule, active = well fitted cell-killing curve with a large enough effect; inconclusive = small, poorly fitted or top-dose-only effect, or effect the other way; inactive = no such curve, though single readings can be large or run the other way.

Tests used:
[1] = Viability qHTS for spleen associated tyrosine kinase inhibitor (SYKi) naive MV4-11 cells (AID 1963823); note: nearly all actives have a fitted effect of over 40% in size
Method in brief: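 Read-out: CellTiter-Glo luminescence. Exposure: 72 hr, 37 C, 5% CO2, 95% humidity. Cells: MV4-11 without SYK inhibitor history, 500/well, qHTS format.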

[2] = Viability qHTS for spleen associated tyrosine kinase inhibitor (SYKi) drug resistant MV4-11 cells (AID 1963824); note: nearly all actives have a fitted effect of over 35% in size
Method in brief: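 SYK-inhibitor-resistant MV4-11 AML cells were seeded at 500 per well onto compound and cultured 72 hours (37 °C, 5% CO2). CellTiter-Glo was then added, and after 10 min at room temperature, luminescence gave viability.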
Potency is the fitted concentration of half-maximal effect.

Structure (SMILES) | Potency [1] | Potency [2] | viability (% of control) [1] | viability, % of control [2]
Cc1ccc([C@@H]2O[C@H](CO)[C@@H](O)[C@H](O)[C@H]2O)cc1Cc1ccc(-c2ccc(F)cc2)s1 | 18.6 µM (active) | 16.6 µM (active) | – | –
CC/C=C\CC1C(=O)CCC1CC(=O)OC (stereo unspecified) | inactive | inactive | – | –
COc1ccccc1OCCNCC(O)CCOc1cccc2[nH]c3ccccc3c12 (stereo unspecified) | 9.2 µM (active) | 9.2 µM (active) | – | –
CC(C)[C@@](C)(O)[C@@H]1CN(c2nc(-c3[nH]nc4ncccc34)c(F)cc2Cl)CCN1 | 0.366 µM (active) | 0.731 µM (active) | – | –
Cc1ccc(C2(COC(=O)C(C)C)CO2)c(OC(=O)C(C)C)c1 (stereo unspecified) | 1.8 µM (active) | 2.02 µM (active) | – | –
C/C=C(/C)C(=O)OC1CC(C)(C)CC2C3=CCC4C5(C)CCC(OC6OC(C)C(OC7OC(C(=O)O)C(O)C(OC8OC(CO)C(O)C(O)C8OC8OC(CO)C(O)C(O)C8O)C7O)C(O)C6O)C(C)(C)C5CCC4(C)C3(C)C(OC(=O)/C=C/C=C/C=C/CCC)C(OC(C)=O)C12CO (stereo unspecified) | – | – | 68.8% [at 9.25 µM] | 73.3% [at 9.25 µM]
O=C(Nc1ncc(SCCN2CCCC2)s1)C1(c2ccc(S(=O)(=O)C3CC3)cc2)CC1C1CCCCC1 (stereo unspecified) | 8.2 µM (active) | 8.2 µM (active) | – | –
COc1ccc(S(=O)(=O)N[C@@H](CNc2nc(C)nc(N3CCC(c4ccc5c(n4)NCCC5)CC3)c2C)C(=O)O)cc1 | inactive | inactive | – | –
Cn1c(=O)cc(N2CCCC(N)C2)n(Cc2ccccc2C#N)c1=O (stereo unspecified) | inactive | inactive | – | –
CC(=O)O[C@@H]1[C@H](O[C@@H]2O[C@H](CO)[C@@H](O)[C@H](O)[C@H]2O)[C@@H](O[C@@H]2O[C@@H](C)[C@H](O)[C@@H](O[C@@H]3O[C@H](CO)[C@@H](O)[C@H](O)[C@H]3O)[C@H]2O)[C@H](OC(=O)C23CCC4(C)C(=CCC5C6(C)CC(O)C(O[C@@H]7O[C@H](C(=O)O)[C@@H](O)[C@H](O)[C@H]7O)C(C)(C(=O)O)C6CCC54C)C2CC(C)(C)CC3O)O[C@@H]1C (stereo partly specified) | – | – | 92% [at 9.25 µM] | 102% [at 9.25 µM]
CC(C)C(C)C(O)C1CC23CC(=O)C4(O)C(=C2CCC3C1C)C=CC1(O)CC(O)CCC14C (stereo unspecified) | inactive | 7.09 µM (active) | – | –
CC(O)CCC1C(CO[C@@H]2O[C@H](CO)[C@@H](O)[C@H](O)[C@H]2O)CC(O)CC1(C)C (stereo partly specified) | inactive | inactive | – | –
CC1(CCOC2OC(CO)C(O)C(O)C2O)CCC23OC2(C1)C(O)CC1C(C)(C(=O)O)CCCC13C (stereo unspecified) | inactive | inactive | – | –
COc1cccc(C(=O)NCCNc2nc3cc(C)cc(C)c3cc2C#N)c1 | inactive | inactive | – | –
OC[C@H]1O[C@@H](Oc2ccccc2)[C@H](O)[C@@H](O)[C@@H]1O | inactive | inactive | – | –
CC1CC[C@]2(C(=O)O)CC[C@]3(C(=O)O)C(=CCC4[C@@]5(C)CC[C@H](O[C@@H]6O[C@H](CO)[C@@H](O)[C@H](O)[C@H]6O)C(C)(C)C5CC[C@]43C)C2C1C (stereo partly specified) | inactive | inactive | – | –
CC(C)C1(O[C@@H]2O[C@H](CO)[C@@H](O)[C@H](O)[C@H]2O)CC=C(CO)CC1 (stereo partly specified) | inactive | inactive | – | –
CC(C)(O)/C=C/C(=O)[C@](C)(O)[C@H]1[C@H](O)C[C@@]2(C)[C@@H]3CC=C4[C@@H](C=C(O[C@@H]5O[C@H](CO)[C@@H](O)[C@H](O)[C@H]5O)C(=O)C4(C)C)[C@]3(C)C(=O)C[C@]12C | inactive | inactive | – | –
O=C(O[C@@H]1O[C@H](CO)[C@@H](O)[C@H](O)[C@H]1O)c1c(O)cc(O)cc1/C=C/c1ccccc1 | inactive | inactive | – | –
C=C1C(=O)O[C@@H]2/C=C(\C)CC/C=C(/C=O)[C@H](OC)[C@@H](OC(=O)C(C)C)[C@@H]12 | 4.04 µM (active) | 2.55 µM (active) | – | –
C/C(=C\C=C\C(C)C1CCC2(C)C3CCC4C(C)(C)C(=O)CCC45CC35CCC12C)C(=O)O (stereo unspecified) | inactive | 6.32 µM (active) | – | –
O=C1N=C(O)S/C1=C\c1ccc2nccnc2c1 | 13 µM (active) | 13 µM (active) | – | –
CC[C@H]1OC(=O)[C@H](C)C(=O)[C@H](C)[C@@H](OC2O[C@H](C)C[C@H](N(C)C)[C@H]2O)[C@@H](C)C[C@@H](C)C(=O)/C=C/[C@]1(C)O (stereo partly specified) | inactive | inactive | – | –
CC1CC(=O)[C@]2(O)C(C(=O)OCCc3ccc(O)cc3)=CO[C@@H](O[C@@H]3O[C@H](CO)[C@@H](O)[C@H](O)[C@H]3O)[C@H]12 (stereo partly specified) | inactive | inactive | – | –

Structure (SMILES) | Potency [1] | Potency [2] | viability (% of control) [1] | viability, % of control [2]
C=C1C(=O)OC2C(OC(=O)C=C(C)C)C(C)=C3C(=O)C=C(C)C3C(O)C12 (stereo unspecified) | 2.02 µM (active) | 1.61 µM (active) | – | –
CC(=O)N[C@H](Cc1ccc(O)cc1)C(=O)N[C@H](CCCN=C(N)N)C(=O)N[C@H](Cc1ccccc1)C(N)=O | inactive | inactive | – | –
O=C1NC(=O)[C@@H](c2cn3c4c(cccc24)CCC3)[C@@H]1c1c[nH]c2ccccc12 | 1.18 µM (active) | 1.32 µM (active) | – | –
O=C1NC(c2cccc([N+](=O)[O-])c2)=CCN1c1ccccc1O | inactive | inactive | – | –
COc1cc(Nc2nc3c(s2)CCCC3c2ccc(F)cc2)ccc1-n1cnc(C)c1 (stereo unspecified) | 3.66 µM (active) | 4.61 µM (active) | – | –
CC(C)(N)c1cc(C(=O)N[C@@H]2CCc3ccc(Oc4ccnc5c4CCC(=O)N5)cc3C2)cc(C(F)(F)F)c1 | 0.92 µM (active) | 1.3 µM (active) | – | –
C=CC(C)(O)CC/C=C(\C)C(=O)OCC1OC(OC2CCC3(C)C(CCC4(C)C3CC=C3C5CC(C)(C)C(O)CC5(C(=O)O)CCC34C)C2(C)C)C(O)C(OC2OC(CO)C(O)C(OC3OC(CO)C(O)C(OC4OC(COC5OC(CO)C(O)C(O)C5O)C(O)C(O)C4O)C3O)C2O)C1O (stereo unspecified) | – | – | 99.5% [at 9.25 µM] | 108% [at 9.25 µM]
Cc1cc(OCCOCC[N+](C)(C)Cc2ccccc2)ccc1C(C)(C)CC(C)(C)C | 3.35 µM (active) | 2.66 µM (active) | – | –
Cc1occc(=O)c1O[C@@H]1O[C@H](COC(=O)CC(C)(O)CC(=O)O)[C@@H](O)[C@H](O)[C@H]1O (stereo partly specified) | inactive | inactive | – | –
C=C[C@]1(C)C[C@H](O)[C@@H]2[C@H](OC(=O)[C@@H]2C)C1/C(C)=C/O[C@@H]1O[C@H](CO)[C@@H](O)[C@H](O)[C@H]1O (stereo partly specified) | inactive | inactive | – | –
CC1=CC(=O)[C@]2(O[C@@H]3O[C@@H](C)[C@H](O)[C@@H](O)[C@H]3OC(=O)/C=C/c3ccccc3)C=CO[C@@H](O[C@@H]3O[C@H](CO)[C@@H](O)[C@H](O)[C@H]3O)[C@H]12 | inactive | inactive | – | –
CC1=CC2=C(C)C(=O)[C@](C)(O)[C@H](O)C2=CO1 | inactive | inactive | – | –
CONC(=O)c1ccccc1Nc1cc(Nc2cc(C)nn2C(C)C)ncc1Cl | 6.61 µM (active) | 13.2 µM (active) | – | –
COCC(c1ccc(C(F)(F)F)cc1)N1CCN(C2(C)CCN(C(=O)c3c(C)ncnc3C)CC2)CC1C (stereo unspecified) | inactive | inactive | – | –
COc1cc(OC)cc(-c2ccc3c(-c4ccc(F)cc4)[nH]nc3n2)c1 | inactive | inactive | – | –
CC(CCC1(O)OC2CC3C4CC=C5CC(O[C@@H]6O[C@H](CO)[C@@H](O[C@@H]7O[C@@H](C)[C@H](O)[C@@H](O)[C@H]7O)[C@H](O)[C@H]6O[C@@H]6O[C@@H](C)[C@H](O)[C@@H](O)[C@H]6O)CCC5(C)C4CCC3(C)C2C1C)CO[C@@H]1O[C@H](CO)[C@@H](O)[C@H](O)[C@H]1O (stereo partly specified) | 3.48 µM (active) | 3.48 µM (active) | – | –
CC(C)=CCC[C@](C)(O[C@@H]1O[C@H](CO[C@@H]2OC[C@@H](O)[C@H](O)[C@H]2O)[C@@H](O)[C@H](O)[C@H]1O)[C@H]1CC[C@]2(C)[C@@H]1[C@H](O)C[C@@H]1[C@@]3(C)CC[C@H](O[C@@H]4O[C@H](CO)[C@@H](O)[C@H](O)[C@H]4O[C@@H]4O[C@H](CO)[C@@H](O)[C@H](O)[C@H]4O)C(C)(C)[C@@H]3CC[C@]12C | inactive | inactive | – | –
COc1cc2ncc(-c3ccccc3)nc2cc1OC | 3.66 µM (active) | 4.61 µM (active) | – | –
C[C@@H]1O[C@@H](O[C@H]2[C@H](OC(=O)[C@]34CCC(C)(C)C[C@H]3C3=CCC5[C@@]6(C)C[C@@H](O)[C@@H](O)[C@@](C)(CO)C6[C@H](O)C[C@@]5(C)[C@]3(C)CC4)OC[C@H](O)[C@@H]2O)[C@H](O)[C@H](O)[C@H]1O[C@@H]1OC[C@@H](O)[C@H](O[C@H]2O[C@H](C)[C@@H](O)[C@H](O)[C@@H]2O)[C@H]1O (stereo partly specified) | – | – | 80.2% [at 9.25 µM] | 77.9% [at 9.25 µM]
COC(=O)N[C@H](C(=O)N1CCC[C@H]1c1ncc(-c2ccc(-c3ccc(-c4cnc([C@@H]5CCCN5C(=O)[C@@H](NC(=O)OC)C(C)C)[nH]4)cc3)cc2)[nH]1)C(C)C | 18.6 µM (active) | 16.6 µM (active) | – | –
O=C(O[C@H]1[C@@H]2C=CO[C@@H](O[C@@H]3O[C@H](CO)[C@@H](O)[C@H](O)[C@H]3O)[C@@H]2[C@@]2(CO)O[C@@H]12)c1ccc(O)c(O)c1 | inactive | inactive | – | –
COC(=O)C1=CO[C@@H](O[C@@H]2O[C@H](CO)[C@@H](O)[C@H](O)[C@H]2O)[C@H]2[C@@H]1CC(OC)O[C@@H]2C (stereo partly specified) | inactive | inactive | – | –
c1ccc2c(-c3cnn4cc(-c5ccc(OCCN6CCOCC6)cc5)cnc34)ccnc2c1 | 1.02 µM (active) | 1.44 µM (active) | – | –
C[C@H]1[C@H](C)CC[C@]2(C(=O)OC3OC(CO)C(O)C(O)C3O)CC[C@]3(C(=O)O)C(=CCC4[C@@]5(C)CC[C@H](O[C@@H]6O[C@@H](C)[C@H](OC7OC(CO)C(O)C(O)C7O)[C@@H](O)[C@H]6O)C(C)(C)C5CC[C@]43C)[C@H]12 (stereo partly specified) | – | – | 80.8% [at 9.25 µM] | 108% [at 9.25 µM]
